Screens (PubChem BioAssay)
KCNQ2 block: blocks the rat KCNQ2 potassium channel. CHO-K1 KCNQ2, FluxOR thallium flux, 20 min; active compounds read low. B-score at 10 µM. 310,000 compounds, 1.1% hits. AID 2156;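 active = fluorescence ratio B-score at most minus 3 library SDs, with starting brightness B-score within 2 library SDs, cut at about -5.5 in these data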
KCNQ2 enhance: KCNQ2 (rat) channel potentiation | O88943 | CHO-K1 KCNQ2, FluxOR thallium flux fluorescence; active compounds read high | B-score at 10 µM | 310,000 compounds, 0.54% hits | AID 2239;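 active = fluorescence ratio B-score at least 3 SD of library B-scores, with initial fluorescence B-score within 3 of them, cut at about 5.3 in these data; same plate scores as AID 2156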;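 note: B-score of peak minus minimum over baseline fluorescence ratio after K+ and Tl+ stimulus; positive B-score means potentiation of KCNQ2 with more thallium influx and brighter signal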
Kir21 confirm: confirmation of mouse Kir2.1 potassium channel inhibitors. shares compounds with KCNQ2 enhance. Kir2.1-expressing cells, FluxOR thallium flux fluorescence; active compounds read low. Tl flux remaining, % of negative control (active compounds read low), % at 10 µM. 2,300 compounds, 41% hits;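 active = Primary-screen hit whose thallium flux fell at least 3 control SD below untreated wells in both duplicates, with normal baseline fluorescence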;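 note: 0% = blank wells without stimulus and 100% = stimulated no-compound controls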
HEK293 ctr: alters thallium flux in parental HEK293 cells, Kir2.1 counter-screen; shares compounds with KCNQ2 enhance; FluxOR thallium flux fluorescence; 0% = unstimulated blank wells; FluxOR signal as % of negative control (100 = no effect), % at 10 µM; 2,300 compounds, 19% hits; AID 2105;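 active = dye signal at least 3 control SD above or below untreated wells in both duplicates, raw fluorescence within 3, either direction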;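 note: percent is based on the flux ratio of peak minus minimum fluorescence over baseline F0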
CHO-K1 Tl ctr: parental CHO-K1 activity in KCNQ2 potentiator counter-screen | activity increase over 3SD of controls, % at 10 µM | shares compounds with KCNQ2 enhance | 1,200 compounds, 43% hits | parental CHO-K1 cells, FluxOR thallium flux fluorescence; zero = vehicle mean+3SD, 100% = vehicle-minus-blank window;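 active = signal rise of at least 3 SD above the untreated control mean, in both duplicate wells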;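 note: counter screen of KCNQ2 potentiator hits so any rise reflects channel-independent effects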
KCNQ1 pot spec: human KCNQ1 counter-target activity of KCNQ2 potentiators. shares compounds with KCNQ2 enhance. CHO KCNQ1 stable, FluxOR thallium flux fluorescence; beyond 3SD, as % of vehicle-control signal. activation over 3SD threshold, % at 10 µM. 1,200 compounds, 28% hits;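 active = fluorescence ratio rise of at least 3 SD of vehicle wells above their mean, in both replicate wells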;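 note: 0% = vehicle mean plus 3 SD and 100% = vehicle minus unstimulated blank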
Target sequence (P51787 whole entry, looked up): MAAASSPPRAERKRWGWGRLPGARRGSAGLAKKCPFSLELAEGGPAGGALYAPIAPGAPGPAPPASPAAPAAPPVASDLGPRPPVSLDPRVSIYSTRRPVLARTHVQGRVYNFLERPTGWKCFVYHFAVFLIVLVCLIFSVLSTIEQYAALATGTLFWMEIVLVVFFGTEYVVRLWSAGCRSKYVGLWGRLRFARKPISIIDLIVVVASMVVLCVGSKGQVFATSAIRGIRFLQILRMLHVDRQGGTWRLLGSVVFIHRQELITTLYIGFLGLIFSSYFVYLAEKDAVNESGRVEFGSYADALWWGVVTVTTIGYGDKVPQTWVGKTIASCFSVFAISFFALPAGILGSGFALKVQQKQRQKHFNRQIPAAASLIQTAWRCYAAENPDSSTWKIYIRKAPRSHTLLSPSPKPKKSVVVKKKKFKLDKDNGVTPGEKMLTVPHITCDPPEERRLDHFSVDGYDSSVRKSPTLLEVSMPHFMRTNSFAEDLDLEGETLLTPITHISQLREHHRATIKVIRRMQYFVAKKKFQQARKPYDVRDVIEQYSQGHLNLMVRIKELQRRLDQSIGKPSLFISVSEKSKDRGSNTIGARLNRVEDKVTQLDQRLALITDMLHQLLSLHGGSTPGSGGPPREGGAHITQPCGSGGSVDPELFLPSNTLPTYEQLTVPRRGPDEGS
KCNQ2 pot confirm: confirmation of rat KCNQ2 potassium channel potentiators | shares compounds with KCNQ2 enhance | CHO-KCNQ2 cells, FluxOR thallium flux fluorescence | potentiation, less the hit threshold, % at 10 µM | 1,200 compounds, 68% hits;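 active = fluorescence ratio rising 3 SD or more over the vehicle control mean in both replicates, plus primary screen hit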;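 note: peak minus minimum thallium fluorescence divided by baseline after K/Tl stimulus; 0% = vehicle mean plus 3 SD and 100% = vehicle minus unstimulated blank difference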
Kir21 spec: tests whether KCNQ2 potentiators also affect mouse Kir2.1; activity over 3SD threshold, % at 10 µM; HEK293 Kir2.1, FluxOR thallium flux fluorescence; shares compounds with KCNQ2 enhance; AID 2345; 1,200 compounds, 2% hits;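 active = fluorescence ratio rise of at least 3 SD above the vehicle-control mean, seen in both replicates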;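 note: 0% = vehicle mean plus 3 SD and 100% = vehicle minus no-stimulus blank window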
KCNQ2 W236L pot: rat KCNQ2 W236L mutant potentiation by KCNQ2 potentiators; shares compounds with KCNQ2 enhance; CHO KCNQ2-W236L, automated patch clamp current; current increase over 3SD of negative controls (%), active compounds read high, % at 25 µM; 940 compounds, 10% hits; AID 2558;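 active = current increase at least 3 SD of the untreated controls above them in both duplicate recordings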
Starred values were filed as active, the others as inactive; i = inactive; . = no result shown. Compounds with a hit are over-represented: about 1.6% of the library has one in this group of screens.

SMILES	KCNQ2 block	KCNQ2 enhance	Kir21 confirm	HEK293 ctr	others
O=C1c2ccccc2C(=O)C2OC12 (stereo not given)	i	.	.	.
COc1ccc(C(=O)NC(=S)N(Cc2ccccc2)Cc2ccccc2)cc1	i	19*	i	199%*	CHO-K1 Tl ctr=136*;KCNQ1 pot spec=-6;KCNQ2 pot confirm=-1;Kir21 spec=-28;KCNQ2 W236L pot=i
O=C(/C=C/c1ccc(Cl)cc1)N1CCN(c2ccccn2)CC1	i	.	.	.
CCc1ccc(N2CC(C(=O)N/N=C/c3ccccc3)CC2=O)cc1 (stereo not given)	i	0.3	.	.
Nc1sc(-c2ccccc2)n[n+]1Cc1cccc2cccnc12	i	.	i	i
CCOc1ccccc1CNC(=O)C1Cc2cc(S(=O)(=O)N3CCCCC3)ccc2N1C(C)=O (stereo not given)	i	.	.	.
N#Cc1nc(Cc2ccccc2)oc1N1CCC(Cc2ccccc2)CC1	i	.	.	.
C=CCn1c(SCC(C)=O)nc2scc(-c3ccc(C)o3)c2c1=O	i	.	.	.
CCOC(=O)c1c(-c2ccccc2)oc2ccc(OCC(O)CN(C)C)cc12 (stereo not given)	-5.6*	-5.6	i	i
O=[N+]([O-])c1cc([N+](=O)[O-])c2cccnc2c1Oc1ccccc1O	i	.	62%*	65%*
Cc1cc(C)c(S(=O)(=O)N(C)CC(=O)N2CCCCC2)c(C)c1	i	.	.	.
CC(C)(C)c1ccc(OCCC(=O)Nc2ccc(N3CCOCC3)cc2N2CCOCC2)cc1	i	8*	.	.	CHO-K1 Tl ctr=-6;KCNQ1 pot spec=-37;KCNQ2 pot confirm=-16;Kir21 spec=-44
COc1ccnc(-n2cccc2C#N)c1C#N	i	0.11	.	.
S=C(NCCc1cccc(Cl)c1)NCc1ccccc1	i	7.5*	.	.	CHO-K1 Tl ctr=9.3*;KCNQ1 pot spec=41*;KCNQ2 pot confirm=12*;Kir21 spec=-58;KCNQ2 W236L pot=i
CCOC(=O)/C(N=Nc1sc(C(=O)OC)c(C)c1C(=O)OCC)=C(\O)CCl	i	1.3	.	.
O=C(CCS(=O)(=O)c1ccc(F)cc1)N1CCOCC1	i	.	.	.
O=C(Nc1cccc(N=Cc2cc(Br)cc(Br)c2O)c1)c1ccco1	i	9.3*	i	i	CHO-K1 Tl ctr=56*;KCNQ1 pot spec=49*;KCNQ2 pot confirm=15*;Kir21 spec=-36;KCNQ2 W236L pot=i
Cc1nn(C)c(C(=O)NC(=S)Nc2ccccc2Br)c1Cl	i	6.8*	i	216%*	CHO-K1 Tl ctr=0;KCNQ1 pot spec=-8;KCNQ2 pot confirm=55*;Kir21 spec=-20;KCNQ2 W236L pot=i
S=c1nc(Cc2ccc(Cl)cc2)[nH]c2ccccc12	i	11*	i	158%*	CHO-K1 Tl ctr=-8;KCNQ1 pot spec=-8;KCNQ2 pot confirm=6.1*;Kir21 spec=-41;KCNQ2 W236L pot=i
NC(=O)C1CCN(C(=O)c2cc3c(s2)CCCC3)CC1	i	.	i	i
CSc1ccccc1OCc1cc(C(=O)N(C)C2CCCc3ccccc32)no1 (stereo not given)	i	.	.	.
COC(=O)[C@]1(CC(C)C)N[C@H](c2ccc(-c3cccc(Cl)c3)cc2)[C@@H]2C(=O)N(C)C(=O)[C@@H]21	i	.	.	.
CCn1nc(C)c(Br)c1C(=O)Sc1ccccc1Cl	i	.	.	.
CC(C)(c1ccccc1)c1ccc(OCCCN2CCNCC2)cc1	i	2	50%*	i
CCOC(=O)C1=C(C)N=c2s/c(=C\c3ccc(C(=O)O)cc3)c(=O)n2C1c1ccc(F)cc1 (stereo not given)	i	7*	i	i	CHO-K1 Tl ctr=11*;KCNQ1 pot spec=-30;KCNQ2 pot confirm=-12;Kir21 spec=-45;KCNQ2 W236L pot=i
SMILES	KCNQ2 block	KCNQ2 enhance	Kir21 confirm	HEK293 ctr	others
CN(C)CCN(Cc1ccccc1)C(=O)[C@H](Cc1ccccc1)N1C(=O)c2ccccc2C1=O	i	0.91	69%*	i
O=[N+]([O-])c1cccc(S(=O)(=O)Nc2nc3ccccc3nc2Nc2cccc(S(=O)(=O)N3CCCCC3)c2)c1	i	8.2*	i	i	CHO-K1 Tl ctr=-13;KCNQ1 pot spec=17*;KCNQ2 pot confirm=-26;Kir21 spec=-39
CC(OC(=O)c1ccc2c(c1)S(=O)(=O)c1ccccc1C2=O)C(N)=O (stereo not given)	i	1.1	.	.
CCOC(=O)c1csc(NNC=O)n1	i	.	.	.
Cc1cc(C)c2nc(SC3CCOC3=O)cc(C)c2c1 (stereo not given)	i	0.27	.	.
CCOC(=O)c1nnn(-c2nonc2N)c1CSc1ccc(C)cc1	i	1.1	71%*	i
CCC1=NN(S(=O)(=O)c2ccc(C)cc2)C(O)(C(F)(F)F)C1 (stereo not given)	i	1.4	.	.
COc1ccc(-n2nc(C(=O)NCC(=O)NCc3ccc(F)cc3)c3ccccc3c2=O)cc1OC	i	.	.	.
CCC1c2ccc(C)n2CCN1C(=O)Nc1ccccc1C(=O)OC (stereo not given)	i	.	.	.
O=C1CC(O)(C(F)F)Oc2ccc3ccccc3c21 (stereo not given)	i	0.79	.	.
Oc1c(Br)cc(Br)cc1/C=N/NC(=S)N[C@H]1CC2C=CC1C2 (stereo not given in full)	i	0.28	.	.
Cc1ccc(OCc2csc(N)n2)cc1	i	1.2	.	.
Cc1occc1C(=O)Nc1ccc2c(c1)OCCO2	i	1.3	.	.
CC(C)(C)c1ccc(C2(C)NC(=O)NC2=O)cc1 (stereo not given)	i	0.97	.	.
Cc1ccc([N+](=O)[O-])c(OCCCN2CCC(Cc3ccccc3)CC2)c1	i	.	.	.
CCOc1cc(N2CCOCC2)c(OCC)cc1NC(=O)Cc1cccc(OC)c1	i	10*	i	i	CHO-K1 Tl ctr=36*;KCNQ1 pot spec=14*;KCNQ2 pot confirm=72*;Kir21 spec=-50;KCNQ2 W236L pot=i
COc1cc(COCC(O)CN2CCN(CCN3C(=O)c4cccc5cccc(c45)C3=O)CC2)cc(OC)c1OC (stereo not given)	i	0.97	.	.
Cc1nn(C)c(C(=O)NNC(=S)NCc2ccccc2)c1Cl	i	.	.	.
COc1ccc(CNC(=O)CN2C(=O)C(c3ccccc3)Oc3cccnc32)cc1 (stereo not given)	i	1.9	.	.
Cc1ccc(C(=O)NNc2cc(N3CCCC3)nc(N3CCCC3)n2)cc1	i	10*	i	i	CHO-K1 Tl ctr=96*;KCNQ1 pot spec=-16;KCNQ2 pot confirm=39*;Kir21 spec=-38;KCNQ2 W236L pot=i
C=CCOC(=O)C1=C[C@H](c2ccc(Br)cc2)C[C@H](OCc2ccc(CO)cc2)O1	i	.	.	.
CCCCCCCC(=O)N/N=C/c1ccc(Br)cc1	i	0.99	.	.
CCOC(=O)C1CCCN(C(=O)CCNS(=O)(=O)c2cc(Br)cnc2N)C1 (stereo not given)	i	2.2	.	.
Cc1c(C=O)c2ccccn2c1C(=O)c1cccs1	i	.	.	.
COc1ccc(OCC(=O)N2N=C(C)CC2(O)C(F)(F)F)cc1 (stereo not given)	i	.	.	.
CC(C)Cn1c(N)c(C(=O)COC(=O)C2CC(=O)N(c3ccc4c(c3)OCCO4)C2)c(=O)n(C)c1=O (stereo not given)	i	1.2	.	.
Cc1ccc(C)c(C(C)NC(=S)NC2CCCCC2)c1 (stereo not given)	i	0.26	.	.
Cc1sc2ncnc(SCC(=O)N3CCN(C(=O)c4ccco4)CC3)c2c1C	i	0.17	.	.
